# Pol kappa inh-1: DNA polymerase kappa (human) inhibition; Potency, µM (titrated, usually from 107 µM), inactives show at the highest dose activity, negative = inhibition, hits mostly inhibitors; 400,000 compounds, 0.53% hits; Q9UBT6; purified Pol kappa, fluorescent DNA synthesis assay, 10 min; AID 588579; note: potency is the fitted concentration of half-maximal effect; % is set by controls: 0 for no effect and ±100 for the full control effect
#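 10 nM Pol kappa preincubated 15 min at room temperature with compounds, then reaction started with substrate at 50 nM final. Fluorescence read kinetically at 0 and 10 min; buffer-only wells served as negative control.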
# TDP1 block: TDP1 (human) enzyme inhibition; recombinant TDP1, AlphaScreen DNA substrate cleavage; 350,000 compounds, 0.28% hits; Q9NUW8; AID 485290; Potency, µM (highest dose often 130 µM), for the others: at the highest dose activity change, negative = inhibition, actives largely listed as inhibitors; note: potency is the fitted concentration of half-maximal effect; % is set by controls: 0 for no effect and ±100 for the full control effect; nearly all actives have a fitted effect of over 40% in size
#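 Recombinant human Tdp1 (E. coli-expressed, 1 nM final) preincubated with compounds 15 min at room temperature, then 5'-biotin/3'-phosphotyrosine-FITC DNA substrate (15 nM final) added for 5 min. AlphaScreen beads (10 ug/ml final) added 10 min; cleavage lowers signal.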
# POLB inh: blocks human DNA polymerase beta activity; Pol beta primer extension/strand displacement, fluorescence kinetic; Potency, µM (highest dose often 114 µM), without a hit: at the highest dose activity change, negative = inhibition, usual class: inhibitors; 340,000 compounds, 1.3% hits; AID 485314; note: potency is the fitted concentration of half-maximal effect; % is set by controls: 0 for no effect and ±100 for the full control effect
#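 Homogeneous kinetic assay of primer extension and strand displacement by 10 nM Pol beta, preincubated 15 min at room temperature with compound before 50 nM substrate (final) was added. Read at 0 and 10 min; four-parameter Hill fit.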
# Pol eta inh-1: DNA polymerase eta (human) inhibition. 390,000 compounds, 1.2% hits. Potency, µM (series often up to 114 µM), for the others: top-dose activity change, negative = inhibition, most hits filed as inhibitors. AID 588591. Q9Y253. recombinant Pol eta, fluorescent DNA replication assay; note: potency is the fitted concentration of half-maximal effect; % is set by controls: 0 for no effect and ±100 for the full control effect
#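 Pol eta (10 nM) was preincubated with compounds for 15 min at room temperature, after which fluorescent replication substrate (50 nM final) was added to start the reaction. Fluorescence was read kinetically at 0 and 10 min.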
# Pol iota inh: inhibitors of human DNA polymerase iota. Pol iota fluorescent replication assay, 10 min. Potency, µM (series often up to 115 µM), for inactives: at the highest dose activity, negative = inhibition, usual class: inhibitors. Q9UNA4. 390,000 compounds, 1% hits. AID 588590; note: potency is the fitted concentration of half-maximal effect
# Target sequence (Q9UNA4 whole entry, looked up): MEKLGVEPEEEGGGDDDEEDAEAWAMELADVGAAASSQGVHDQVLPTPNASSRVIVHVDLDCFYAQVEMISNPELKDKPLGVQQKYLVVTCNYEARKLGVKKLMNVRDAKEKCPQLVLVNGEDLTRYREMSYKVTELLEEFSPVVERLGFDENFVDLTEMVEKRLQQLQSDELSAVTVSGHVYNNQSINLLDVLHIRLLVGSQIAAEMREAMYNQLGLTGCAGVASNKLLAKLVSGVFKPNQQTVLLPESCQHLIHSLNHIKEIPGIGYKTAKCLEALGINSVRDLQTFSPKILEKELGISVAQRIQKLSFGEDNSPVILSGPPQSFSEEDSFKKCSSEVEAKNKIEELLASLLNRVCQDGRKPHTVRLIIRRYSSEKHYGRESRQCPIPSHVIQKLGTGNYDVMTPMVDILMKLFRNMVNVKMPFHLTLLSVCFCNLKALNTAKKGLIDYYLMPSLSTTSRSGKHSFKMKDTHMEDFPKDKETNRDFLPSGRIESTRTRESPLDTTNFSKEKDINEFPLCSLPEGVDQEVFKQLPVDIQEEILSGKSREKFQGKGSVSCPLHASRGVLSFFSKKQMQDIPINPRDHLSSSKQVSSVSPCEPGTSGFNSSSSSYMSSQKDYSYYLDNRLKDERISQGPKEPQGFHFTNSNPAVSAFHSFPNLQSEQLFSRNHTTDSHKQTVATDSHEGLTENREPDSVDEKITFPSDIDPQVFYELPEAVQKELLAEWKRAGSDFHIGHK
#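 Fluorescent replication assay read twice, at 0 min and 10 min after adding 50 nM (final) substrate. Enzyme (10 nM) and compounds were first incubated 15 min at room temperature; enzyme-free buffer wells were negative controls.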
# GALK inh confirm: galactokinase (human) inhibition, confirmation. shares compounds with Pol eta inh-1. Potency, µM (doses to about 115 µM), inactives show at the highest dose activity, negative = inhibition, actives largely listed as inhibitors. 150 compounds, 70% hits. purified GALK, Kinase-Glo ATP depletion luminescence
# GALK redox cs: generates H2O2 by redox cycling, flagging GALK artifacts. shares compounds with Pol eta inh-1. Phenol red-HRP H2O2 redox cycling, absorbance 600 nm. Potency, µM (doses to about 115 µM), without a hit: at the highest dose activity change, negative = H2O2 signal, usual class: inhibitors. 150 compounds, 40% hits. AID 2035
# HEK293 viability: counter-screen for GALK inhibitors: HEK293 cell cytotoxicity; shares compounds with Pol eta inh-1; HEK-293 viability, ATP luminescence (CellTiter-Glo), 24/48 h; Potency, µM (series often up to 46.1 µM), for inactives: top-dose activity change, negative = cytotoxicity, actives largely listed as inhibitors; 170 compounds, 10% hits; AID 2547; note: potency is the fitted concentration of half-maximal effect; % is set by controls: 0 for no effect and ±100 for the full control effect
# Pol kappa inh-2: confirmation of human DNA polymerase kappa inhibitors | Potency, µM, hits mostly inhibitors | purified Pol-kappa, fluorescent strand-displacement substrate | shares compounds with Pol eta inh-1 | 920 compounds, 76% hits; note: potency is the fitted concentration of half-maximal effect
# Pol eta inh-2: confirmation of human DNA polymerase eta inhibitors. shares compounds with Pol eta inh-1. Pol eta primer extension, TAMRA/BHQ fluorescence, 10 min. Potency, µM, most hits filed as inhibitors. 2,600 compounds, 64% hits. AID 720502; note: potency is the fitted concentration of half-maximal effect
# Starred values were filed as active, the others as inactive; u = inconclusive; x = no result given; [ ] = dose if it differs, or a comment. A selection: hits, their analogues and other compounds. The true share with any hit is near 2.4%. Calls come from the whole dose curve; as a rule, active = well fitted curve in the direction sought with a large enough effect; inconclusive = small, poorly fitted or top-dose-only effect, or another doubt; inactive = no such curve, though single readings can be large; an effect the other way counts as inactive or inconclusive.
SMILES,Pol kappa inh-1,TDP1 block,POLB inh,Pol eta inh-1,Pol iota inh,Pol eta inh-2,others
Cc1c(CCO)sc[n+]1CCc1ccccc1,10.0%,x,x,x,5.8%,x,
O=c1[nH]c(Nc2ccccc2)cc2cc(Br)ccc12,u,x,x,39.8µM*,u,u,
CN(C)S(=O)(=O)c1cccc(NC(=O)COC(=O)/C=C/c2ccco2)c1,-37.7%,x,31.6µM*,u,-53.9%,u,
CCc1ccc(C(=O)C[N+]2(C)CCOCC2)cc1,8.7%,x,x,x,34.5%,x,
O=C1NC(=S)N/C1=C/c1cc2c(cc1[N+](=O)[O-])OCO2,u,x,-0.6%,u,-10.1%,84.9*,
O=C(O)C1Oc2ccccc2C1c1ccccc1 (stereo not drawn),-2.1%,x,x,-6.2%,13.1%,x,
O=C(NCc1ccc(F)cc1)C1CCN(C(=O)c2ccc(-n3ccc4ccccc43)s2)CC1,-44.2%,2.6%,-29.7%,-21.6%,u,x,
O=C(CCN1C(=O)/C(=C/c2ccccc2)SC1=S)NC1CCS(=O)(=O)C1 (stereo not drawn),-10.7%,2.2%,16.7%,-16.2%,69.2%,x,
COc1ccc(-c2nn(CCC(=O)O)cc2/C=C2\SC(N)=NC2=O)cc1,79.4µM*,x,8.5%,5.62µM*,-17.6%,26.9*,Pol kappa inh-2=21.2*
NC1=NC(=O)/C(=C/c2cn(CCC(=O)O)nc2-c2ccc(Cl)cc2)S1,-15.5%,0.0%,29.5%,14.1µM*,-16.6%,x,Pol kappa inh-2=16.8*
N#C/C(=C\c1cccnc1)C(=O)Nc1ccccc1[N+](=O)[O-],-31.5%,5.7%,-13.5%,31.6µM*,-27.8%,75.7*,Pol kappa inh-2=u
CCOC(=O)CC(c1ccc(N)cc1)n1c(C)ccc1C (stereo not drawn),-3.5%,2.7%,8.3%,-7.5%,-2.2%,x,
COc1cc(/C=N/NC(=O)c2nc(-c3ccccc3)n(-c3ccccc3)n2)ccc1O,-5.8%,1.8%,31.2%,u,79.0%,x,
COC(=O)c1c(OC)cc2c(c1C)Oc1c(Cl)c(O)c(Cl)c(C)c1C(=O)O2,-11.2%[60.1 µM],16.4%[56.1 µM],x,x,x,x,
CC1=N/C(=C/c2ccco2)C(=O)O1,50.1µM*,5.62µM*,10µM*,10µM*,u,30.1*,
CC1=C(C(=O)OC(C)C)C(c2ccc(C)o2)NC(=O)N1 (stereo not drawn),-16.1%,-3.6%[56.1 µM],-23.7%,3.0%,6.6%,x,
CC(=O)Nc1sc2c(c1-c1nc3ccccc3s1)CNC2,x,x,x,x,x,u,
C=CCOc1ccc(Br)cc1/C=C1/SC(=Nc2ccc(C(=O)O)cc2)NC1=O,-18.0%,79.4µM*,u,20µM*,u,84.9*,
CCCCC/C=C\C\C=C/C=C/C=C/[C@@H](SCC(NC(=O)CCC(N)C(=O)O)C(=O)NCC(=O)O)[C@@H](O)CCCC(=O)O (stereo partly drawn),x,3.7%,x,x,x,x,
CC(=O)Nc1sc2c(c1-c1nc3ccccc3s1)CCSC2,x,x,x,x,x,75.7*,
Cc1cccc[n+]1CC(=O)/C=C1\N(C)c2ccccc2C1(C)C,-7.1%,-2.6%,5.4%,-28.8%,18.3%,x,
COc1cccc(C2N=C(Nc3nc4ccccc4o3)NC3=C2C(=O)CC(C)(C)C3)c1 (stereo not drawn),x,x,x,x,x,x,HEK293 viability=6.1%
CCN(CC)C(=O)CSC1=N/C(=C/c2ccco2)C(=O)N1c1ccc(OC)c(Cl)c1,-12.0%,0.0%,u,u,-15.6%,x,
O=c1[nH]c(/C=C/c2ccc([N+](=O)[O-])cc2)c([N+](=O)[O-])c(=O)[nH]1,-4.3%,3.9%,-3.0%,44.7µM*,u,u,GALK inh confirm=37.5µM*;GALK redox cs=-2.5%;HEK293 viability=6.2%
O=c1[nH]c(/C=C\c2ccc(O)c(O)c2)nc(O)c1[N+](=O)[O-],u,u,25.1µM*,u,u,75.7*,Pol kappa inh-2=16.8*
SMILES,Pol kappa inh-1,TDP1 block,POLB inh,Pol eta inh-1,Pol iota inh,Pol eta inh-2,others
COc1cc(/C=C2/C(=O)NN(c3ccc(Cl)cc3)C2=O)cc(OC)c1O,-6.8%,x,-25.1%,-4.7%,u,x,
COc1ccc(Cn2ccnc2SCC(=O)Nc2ccc(C)cc2C)cc1,-9.5%[60.1 µM],5.5%,8.3%,-19.1%,24.6%,x,
COc1cccc2cc(C(=O)CS(=O)(=O)c3ccc(Cl)cc3)c(=O)oc12,-18.2%,3.0%,-19.9%,u,12.6µM*,u,
CC(C)OC(=O)/C(C#N)=C/c1ccc(-c2ccc(Cl)c(Cl)c2)o1,-2.6%,3.8%[2.28 µM],10.9%,0.1%,-25.7%,x,
O=C(COC(=O)c1ccc2c(c1Cl)C(=O)c1ccccc1C2=O)NC1CC1,-20.5%,0.6%,u,u,u,x,
COc1ccc(Cn2nnc(C(=O)Nc3cc(OC)ccc3OC)c2N)cc1,-10.9%,5.8%,u,-23.2%,23.4%,x,
CCOC(=O)C1CCN(Cc2cc(=O)n3c(-c4ccccc4)csc3n2)CC1,-22.1%,-2.5%,-9.5%,9.1%,u,x,
O=C(/C=C/c1ccco1)NC(=S)NNC(=O)c1ccco1,-31.9%,8.2%,u,50.1µM*,u,x,Pol kappa inh-2=u
O=C(OCC12CC3CC(CC(C3)C1)C2)c1ccc(NCc2cc(O)ccc2O)cc1,-16.8%,x,x,u,9.9%,x,
N#Cc1c2c(c(Cl)n3c1nc1ccccc13)CCCC2,3.9%,x,x,x,-13.9%,x,
COCc1cc(=O)n2[nH]c(-c3ccsc3-n3c(C)ccc3C)cc2n1,11.2µM*,x,31.6µM*,10µM*,u,60.1*,Pol kappa inh-2=29.9*
CC1=C(C#N)C(=O)NC(=O)/C1=C\c1ccc(-c2ccc(C)cc2[N+](=O)[O-])o1,-12.7%,1.6%,31.6µM*,50.1µM*,u,u,
